Experimental data taken from PubChem BioAssay.
The source made the active and inactive calls. Unless noted, the rule behind the calls is not given here.

Key:
[1] = HepG2 liver cancer cell viability effects, profiling panel, resazurin fluorescence, 24 h, PK04 Diversity Set (AID 1172); conditions: higher = more signal
[2] = basal S. cerevisiae growth modulation, no modifier, primary screen, OD600, strain BY4716, 24 h, basal condition (AID 1173); conditions: OD600, 24 h, higher = more signal, called active from +8 up or from −8 down
[3] = MM1S myeloma cell viability, profiling panel, resazurin fluorescence, basal, 24 h, PK04 Diversity Set (AID 1174); conditions: higher = more signal, called active from +8 up or from −8 down;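 note: MM1S multiple myeloma cell line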
[4] = molecular target: Dihydroorotate dehydrogenase (quinone), mitochondrial (Plasmodium falciparum (isolate 3D7)) (UniProt Q08210); experiment: PfDHODH enzyme inhibitors, primary screen, biochemical, C-terminal His tag, absorbance 600 nm (AID 1175); conditions: DCIP absorbance 600 nm, higher = more signal, called active from +8 up or from −8 down;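 note: recombinant parasite enzyme with a five histidine tag at its C terminus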
Dihydroorotate dehydrogenase (quinone), mitochondrial (Plasmodium falciparum (isolate 3D7)), sequence (Q08210 whole entry, looked up): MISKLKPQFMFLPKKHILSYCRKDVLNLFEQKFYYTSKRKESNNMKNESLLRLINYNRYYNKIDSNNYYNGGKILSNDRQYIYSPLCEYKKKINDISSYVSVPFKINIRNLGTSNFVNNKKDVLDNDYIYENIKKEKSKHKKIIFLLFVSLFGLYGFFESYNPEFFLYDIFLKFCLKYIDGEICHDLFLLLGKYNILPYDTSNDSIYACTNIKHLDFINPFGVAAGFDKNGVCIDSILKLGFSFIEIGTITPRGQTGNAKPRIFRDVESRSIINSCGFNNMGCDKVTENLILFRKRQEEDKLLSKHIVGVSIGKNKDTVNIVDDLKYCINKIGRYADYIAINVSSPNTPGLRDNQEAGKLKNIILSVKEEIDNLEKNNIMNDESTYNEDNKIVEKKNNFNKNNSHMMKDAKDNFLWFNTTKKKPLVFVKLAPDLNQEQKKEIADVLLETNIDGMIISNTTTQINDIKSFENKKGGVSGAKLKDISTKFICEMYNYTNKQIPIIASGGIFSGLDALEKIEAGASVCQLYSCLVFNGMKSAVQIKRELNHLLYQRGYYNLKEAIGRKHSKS

[5] = P. aeruginosa biofilm formation inhibitors, primary screen, strain PAO1, LB-PBS medium, absorbance 600 nm (AID 1176); conditions: P. aeruginosa PAO1 growth/biofilm, A600, 12 h; higher = more signal
[6] = S. cerevisiae RM11-1a growth modifiers, primary screen, strain RM11-1a, OD600, basal, 24 h (AID 1177); conditions: OD600, 24 h, higher = more signal, called active from +8 up or from −8 down;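 note: cultures grown under basal conditions with no added stressor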
[7] = E. coli acrAB mutant growth effects, primary screen, E. coli filamentation inducers, strain DRC39, OD650, 24 h (AID 1178); conditions: higher = more signal, called active from +8 up or from −8 down;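 note: growth measured as culture turbidity by optical density at 650 nm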
[8] = E. coli acrAB mutant growth effects, primary screen, E. coli filamentation inducers, strain DRC39, OD650, 48 h (AID 1179);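 note: screen aims at cell division blockers that make cells filament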; conditions: E. coli DRC39 delta-acrAB growth, higher = more signal, called active from +8 up or from −8 down
[9] = RPMI8226 myeloma cell viability, profiling panel, resazurin fluorescence, basal, 24 h, PK04 Diversity Set (AID 1180); conditions: higher = more signal;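 note: RPMI8826 multiple myeloma cell line at 5000 cells per well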
[10] = molecular target: E3 ubiquitin-protein ligase XIAP (Homo sapiens) (UniProt P98170); experiment: XIAP binders, primary screen, biophysical, small-molecule microarray, fluorescence 635 nm (AID 1181); conditions: small-molecule microarray binding, higher = more signal;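 note: score merges 667 nm emission and signal to noise over triplicate slides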
E3 ubiquitin-protein ligase XIAP (Homo sapiens), sequence (P98170 whole entry, looked up): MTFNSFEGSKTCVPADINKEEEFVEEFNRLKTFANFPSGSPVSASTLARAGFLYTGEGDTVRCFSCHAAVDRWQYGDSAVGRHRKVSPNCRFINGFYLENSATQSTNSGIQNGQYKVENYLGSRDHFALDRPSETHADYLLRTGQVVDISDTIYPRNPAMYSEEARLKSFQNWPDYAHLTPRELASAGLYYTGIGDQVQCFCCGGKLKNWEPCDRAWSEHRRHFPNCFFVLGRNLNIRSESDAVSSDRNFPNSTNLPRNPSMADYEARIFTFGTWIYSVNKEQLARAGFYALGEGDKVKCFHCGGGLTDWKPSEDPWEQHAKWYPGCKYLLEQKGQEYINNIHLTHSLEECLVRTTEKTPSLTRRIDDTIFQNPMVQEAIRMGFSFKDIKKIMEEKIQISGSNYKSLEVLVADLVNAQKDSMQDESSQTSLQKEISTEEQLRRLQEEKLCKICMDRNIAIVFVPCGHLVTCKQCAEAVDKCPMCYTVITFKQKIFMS

[11] = system: XIP peptide (Xip251-270) binding; experiment: small-molecule binders of XIP peptide, primary screen, biochemical, small-molecule microarray, fluorescence 635/667 nm, 0.1 µg/mL protein (AID 1182); conditions: fluorescent protein binding, 635 nm, higher = more signal, called active from +8 up or from −8 down
XIP peptide (Xip251-270) = experiment: small-molecule binders of XIP peptide, primary screen, biochemical, small-molecule microarray, fluorescence 635/667 nm, 0.5 µg/mL protein (AID 1183); conditions: small-molecule microarray binding, fluorescence 635 nm; higher = more signal
[12] = Plasmodium falciparum growth inhibition, primary screen, strain 3D7, DAPI fluorescence, 100 nL (AID 1184);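 note: parasites grown inside human red blood cells in medium with human serum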; conditions: P. falciparum 3D7 growth, 3 d, higher = more signal
[13] = molecular target: Homeobox protein Hox-A13 (Mus musculus) (UniProt Q62424); experiment: inhibitors of HoxA13-DNA binding, primary screen, biochemical, fluorescence polarization, labeled oligonucleotide (AID 1185); conditions: 15 min, higher = more signal, called active from +8 up or from −8 down
Homeobox protein Hox-A13 (Mus musculus), sequence (Q62424 whole entry, looked up): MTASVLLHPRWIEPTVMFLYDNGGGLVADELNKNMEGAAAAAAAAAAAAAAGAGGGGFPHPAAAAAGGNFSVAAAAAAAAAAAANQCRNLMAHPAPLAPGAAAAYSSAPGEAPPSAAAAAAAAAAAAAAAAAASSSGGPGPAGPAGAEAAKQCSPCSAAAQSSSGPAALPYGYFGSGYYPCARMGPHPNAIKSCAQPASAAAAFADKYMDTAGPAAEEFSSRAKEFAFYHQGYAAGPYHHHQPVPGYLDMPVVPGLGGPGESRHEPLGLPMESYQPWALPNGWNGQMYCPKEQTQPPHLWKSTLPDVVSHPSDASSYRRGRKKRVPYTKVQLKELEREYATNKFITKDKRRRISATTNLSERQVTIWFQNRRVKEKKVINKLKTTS

[14] = inhibitors of hydroxyurea-induced Chk1 phosphorylation, primary screen, imaging, HeLa, phospho-Chk1 antibody, percent positive cells (AID 1186); conditions: hydroxyurea-induced phospho-Chk1 immunofluorescence imaging, higher = more signal
[15] = inhibitors of hydroxyurea-induced Chk1 phosphorylation, primary screen, imaging, HeLa, phospho-Chk1 nuclear intensity (AID 1187); conditions: hydroxyurea-induced phospho-Chk1 immunofluorescence imaging, higher = more signal

Compound | z-score [1] | z-score [2] | z-score [3] | composite z-score [4] | z-score [5] | z-score [6] | z-score [7] | z-score [8] | z-score [9] | composite z-score [10] | composite z-score [11] | composite z-score (XIP peptide (Xip251-270)) | z-score [12] | z-score [13] | z-score [14] | z-score [15]
COC(=O)[C@@]1(Cc2ccccc2)[C@H]2c3cc(C(=O)N(C)C)n(CCSC(=N)N)c3C[C@H]2CN1C(=O)c1ccccc1 | -0.436 | 1.36 (inactive) | -0.399 (inactive) | 0.644 (inactive) | -0.0424 (inactive) | 0.0986 (inactive) | -0.456 (inactive) | -0.295 (inactive) | -0.374 | -0.0592 | -0.667 (inactive) | 0.903 | -0.118 | -3.8 (inactive) | 0.835 (inactive) | 0.849 (inactive)
C=CCN1C(=O)[C@]2(O[C@H](CCn3cc([C@H](O)c4ccccc4)nn3)[C@@H]([Si](C)(C)c3ccc(OC)cc3)[C@@H]2C)c2cc(NC(=O)c3ccc(OC)cc3)ccc21 | -1.66 | -0.971 (inactive) | -3.65 (inactive) | 0.717 (inactive) | 1.59 (inactive) | 1.11 (inactive) | 0.517 (inactive) | 0.418 (inactive) | -3.68 | -0.02 | 0.586 (inactive) | 0.309 | -2.77 | -4.56 (inactive) | -0.552 (inactive) | 0.0018 (inactive)
[N-]=[N+]=Nc1ccccc1[C@H]1OC(c2ccc(OCCCO)cc2)=N[C@@]1(Cc1ccccc1)C(=O)NCC(O)CO (stereo partly drawn) | 1.21 | -1.65 (inactive) | -1.21 (inactive) | -0.0513 (inactive) | -1.08 (inactive) | 0.972 (inactive) | 0.413 (inactive) | 0.318 (inactive) | -1.28 | 0.0487 | 0.448 (inactive) | 0.536 | -1.84 | -4.34 (inactive) | 0.0068 (inactive) | 0.251 (inactive)
O=C1N(CCS(=O)(=O)c2ccccc2)c2ccccc2C[C@]12N=C(c1ccc(OCCCO)cc1)O[C@@H]2c1ccccc1 | -0.285 | 0.376 (inactive) | -2.11 (inactive) | -2.58 (inactive) | 0.575 (inactive) | 2.74 (inactive) | 0.39 (inactive) | -0.0504 (inactive) | -0.885 | 0.311 | 0.412 (inactive) | 0.811 | -2.3 | -4.51 (inactive) | -0.36 (inactive) | -0.357 (inactive)
CCOC(=O)C[C@H]1[C@H](OC(=O)c2ccccc2-c2ccccc2)[C@@H](NC(=O)C2CCCCC2)c2cc(OCCCO)ccc2N1C(=O)c1ccc2ccccc2n1 | -0.872 | 0.818 (inactive) | -0.0667 (inactive) | 0.338 (inactive) | -0.177 (inactive) | 0.743 (inactive) | -0.53 (inactive) | -0.12 (inactive) | 0.131 | -0.0351 | 0.181 (inactive) | 0.727 | 0.433 | -3.33 (inactive) | 0.0664 (inactive) | -0.108 (inactive)
COc1ccc([Si](C)(C)[C@@H]2[C@@H](CC(=O)N3CCC[C@H]3CO)O[C@]3(C(=O)N(Cc4cccc(N5CCCCC5=O)c4)c4ccccc43)[C@H]2C)cc1 | -1.26 | -0.51 (inactive) | -2 (inactive) | -0.877 (inactive) | 0.319 (inactive) | 0.625 (inactive) | 0.894 (inactive) | 0.6 (inactive) | -2.68 | 0.0167 | 2.84 (inactive) | 0.799 | -1.26 | -2.93 (inactive) | -0.515 (inactive) | 0.336 (inactive)
C=CCNC(=O)[C@@H]1[C@H]2C(=O)O[C@H](c3ccccc3)[C@H](c3ccccc3)N2[C@H](c2ccc(OCCO)cc2)[C@@]12C(=O)Nc1ccc(C#CC3(O)CCCCCC3)cc12 | -1.01 | 0.933 (inactive) | -2.37 (inactive) | 0.315 (inactive) | 2.09 (inactive) | 1.16 (inactive) | -0.347 (inactive) | -0.797 (inactive) | -2 | -0.0095 | 1.02 (inactive) | 0.774 | -1.73 | -1.92 (inactive) | -0.0427 (inactive) | -0.271 (inactive)
C=C(/C(=C/C[C@@H](OC(C)=O)c1cccc(OCCO)c1)c1cnc2ccccc2c1)C(C)C | -0.682 | -0.517 (inactive) | -0.421 (inactive) | -3.98 (inactive) | -0.104 (inactive) | 0.183 (inactive) | 0.12 (inactive) | -0.406 (inactive) | 0.213 | -0.157 | -0.136 (inactive) | 0.725 | -2.95 | -5.04 (inactive) | 0.0066 (inactive) | 0.0865 (inactive)
COCCCN1C(=O)[C@@]2(c3ccc([N+](=O)[O-])cc3)CC(=O)N(CC34CC5CC(CC(C5)C3)C4)[C@@H]2c2ccc(CO)cc21 | -0.35 | 1.09 (inactive) | -0.566 (inactive) | -6.02 (inactive) | 0.792 (inactive) | 0.0202 (inactive) | 0.2 (inactive) | 0.334 (inactive) | -0.79 | 0.113 | 0.264 (inactive) | 0.578 | -0.243 | -0.113 (inactive) | -0.313 (inactive) | -0.793 (inactive)
COC(=O)[C@@]1(Cc2ccccc2)[C@H]2c3cc(C(=O)N4CCCC4)n(Cc4ccc(OC)c(OC)c4)c3C[C@H]2CN1C(=O)c1ccccc1 | 0.181 | 1.58 (inactive) | -0.466 (inactive) | 0.263 (inactive) | 0.0944 (inactive) | 1.72 (inactive) | -0.372 (inactive) | 0.352 (inactive) | -0.172 | 0.0589 | 0.633 (inactive) | 0.0643 | -1.32 | -4.87 (inactive) | 0.243 (inactive) | 0.282 (inactive)
O=C1O[C@@H](c2ccccc2)[C@@H](c2ccccc2)N2[C@@H](c3ccc(OCCO)cc3)[C@]3(C(=O)Nc4ccc(C#CCCO)cc43)[C@@H](C(=O)O)[C@H]12 | -0.0464 | -0.718 (inactive) | 0.314 (inactive) | -1.25 (inactive) | 0.185 (inactive) | 0.575 (inactive) | 0.932 (inactive) | 0.91 (inactive) | 0.104 | 0.104 | 0.901 (inactive) | 0.443 | 0.612 | -5.86 (inactive) | -0.368 (inactive) | -0.451 (inactive)
C=C(COC)/C(=C/C[C@H](OC(C)=O)c1ccccc1OCCO)c1cc(C(=O)OC)ccc1OC | -0.216 | -1.14 (inactive) | 0.181 (inactive) | -1.68 (inactive) | -0.718 (inactive) | 0.0505 (inactive) | -0.474 (inactive) | -0.653 (inactive) | -0.776 | -0.239 | 0.117 (inactive) | 0.788 | -2.75 | -4.27 (inactive) | -1.15 (inactive) | -1.14 (inactive)
CCCCC(=C=CC[C@H](O)c1ccc(CO)o1)CCO | -0.585 | -0.976 (inactive) | 0.0305 (inactive) | -0.776 (inactive) | 0.224 (inactive) | 0.648 (inactive) | -0.312 (inactive) | -0.409 (inactive) | -0.34 | -0.0663 | 0.234 (inactive) | 0.552 | 1.13 | -4.55 (inactive) | 0.818 (inactive) | 0.392 (inactive)
C=C1C(=O)C=C2CN(C(=O)c3ccccc3)[C@@](Cc3ccc(OC)cc3)(C(=O)OC)[C@@H]12 | -0.187 | 1.33 (inactive) | -1.82 (inactive) | 0.046 (inactive) | 0.964 (inactive) | 0.468 (inactive) | -0.624 (inactive) | -0.841 (inactive) | -4.1 | 0.107 | 0.187 (inactive) | 0.691 | -1.17 | -3.61 (inactive) | 0.395 (inactive) | 0.354 (inactive)
O=C(NCc1ccccc1)[C@@H]1c2ccccc2C(=O)N(Cc2cc(C(F)(F)F)cc(C(F)(F)F)c2)[C@H]1c1ccc(CO)cc1 | -0.527 | -0.247 (inactive) | 0.3 (inactive) | 0.819 (inactive) | 0.338 (inactive) | 1.06 (inactive) | 0.324 (inactive) | 0.0181 (inactive) | 1.03 | -0.147 | 0.722 (inactive) | 0.221 | -1.2 | -3.95 (inactive) | -0.0537 (inactive) | -0.101 (inactive)
CCOC(=O)C[C@H]1[C@H](OC(=O)c2cc3ccccc3oc2=O)[C@@H](NC(=O)CC(C)C)c2cc(OCCCO)ccc2N1C(=O)Cc1ccc(OC)cc1 | -0.74 | -0.628 (inactive) | -0.233 (inactive) | -0.144 (inactive) | -0.423 (inactive) | -0.746 (inactive) | -0.715 (inactive) | -1.18 (inactive) | -0.72 | -0.284 | 0.101 (inactive) | 0.686 | -2.45 | -4.83 (inactive) | 0.372 (inactive) | -0.268 (inactive)
COC(=O)[C@H](Cc1ccc(O)cc1)N[C@@H](/C=C/C1CC1)[C@H](O)Cc1ccccc1 | -0.752 | -3.58 (inactive) | -0.163 (inactive) | -0.23 (inactive) | -0.459 (inactive) | 0.0871 (inactive) | -0.396 (inactive) | -0.571 (inactive) | 0.177 | 0.85 | -0.364 (inactive) | -0.0324 | 1.55 | -5.14 (inactive) | 0.412 (inactive) | 0.0577 (inactive)
COc1ccc(C(=O)Nc2ccc(CN3C(=O)[C@@]4(O[C@@H](CCn5cc(CCO)nn5)[C@H]([Si](C)(C)c5ccc(OC)cc5)[C@H]4C)c4ccccc43)cc2)cc1 | -3.26 | -5.03 (inactive) | -4.02 (inactive) | 0.483 (inactive) | 0.863 (inactive) | 2.47 (inactive) | 1.07 (inactive) | -0.101 (inactive) | -3.35 | -0.0871 | 1.04 (inactive) | 0.561 | -2.71 | -3.79 (inactive) | -0.989 (inactive) | -1.13 (inactive)
